Source: PubChem BioAssay (NCATS)
Records with an inconclusive call do not appear. Active and inactive are the calls of the source. Unless noted, calls come from the whole dose curve; as a rule, active = well fitted inhibition curve with a large enough effect; inconclusive = small, poorly fitted or top-dose-only effect; inactive = flat fitted curve, though single readings scatter.

Columns and labels:
[1] = qHTS for identification of novel therapeutic agents for treatment of microphthalmiaassociated transcription factor (MiT) renal cell carcinoma (RCC) (AID 1963991); conditions: CellTiter-Glo, 48 h, stronger effect = lower value
Summary of the method: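 Three TFE3-fusion RCC lines (UOK109, UOK124, UOK145), 500 cells/well in complete medium, were treated with MIPE 4.0 compounds for 48 hours at 37 C. Viability was by CellTiter-Glo luminescence, normalized to DMSO (100%) and empty wells (0%); curves fitted over 11 concentrations.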

[2] = qHTS profiling for inhibitors of Plasmodium falciparum proliferation (AID 504749); note: nearly all actives have a fitted effect of over 60% in size; note: potency is the fitted concentration of half-maximal effect;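 for activity, negative = inhibition: 0% = DMSO vehicle and full inhibition = artemisinin control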; conditions: P. falciparum in erythrocytes, SYBR Green DNA, 72 h
Summary of the method: (§1)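 Readout was DNA-dye fluorescence from lysed cultures, ex 485/em 535 nm. Parasitized red cells had grown 72 h with compound; data scaled between 0.29 uM artemisinin and DMSO wells and corrected using vehicle-only plates.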

3D7 = experiment: as above; conditions: P. falciparum in erythrocytes, SYBR Green DNA, 72 h; series mostly up to 28.7 µM
Summary of the method: as §1

7G8 = experiment: as above; conditions: P. falciparum in erythrocytes, SYBR Green DNA, 72 h; series mostly up to 28.7 µM
Summary of the method: as §1

AA1029 = experiment: as above; conditions: P. falciparum in erythrocytes, SYBR Green DNA, 72 h; series mostly up to 28.7 µM
Summary of the method: as §1

AS120 = experiment: as above; conditions: P. falciparum in erythrocytes, SYBR Green DNA, 72 h; series mostly up to 28.7 µM
Summary of the method: as §1

ATS189 = experiment: as above; conditions: P. falciparum in erythrocytes, SYBR Green DNA, 72 h; series mostly up to 28.7 µM
Summary of the method: as §1

ATS95 = experiment: as above; conditions: P. falciparum in erythrocytes, SYBR Green DNA, 72 h; series mostly up to 28.7 µM
Summary of the method: as §1

C2A = experiment: as above; conditions: P. falciparum in erythrocytes, SYBR Green DNA, 72 h; series mostly up to 28.7 µM
Summary of the method: as §1

CP185 = experiment: as above; conditions: P. falciparum in erythrocytes, SYBR Green DNA, 72 h; series mostly up to 28.7 µM
Summary of the method: as §1

CP191 = experiment: as above; conditions: P. falciparum in erythrocytes, SYBR Green DNA, 72 h; series mostly up to 28.7 µM
Summary of the method: as §1

CP192 = experiment: as above; conditions: P. falciparum in erythrocytes, SYBR Green DNA, 72 h; series mostly up to 28.7 µM
Summary of the method: as §1

CP194 = experiment: as above; conditions: P. falciparum in erythrocytes, SYBR Green DNA, 72 h; series mostly up to 28.7 µM
Summary of the method: as §1

CP201 = experiment: as above; conditions: P. falciparum in erythrocytes, SYBR Green DNA, 72 h; series mostly up to 28.7 µM
Summary of the method: as §1

CP203 = experiment: as above; conditions: P. falciparum in erythrocytes, SYBR Green DNA, 72 h; series mostly up to 28.7 µM
Summary of the method: as §1

CP211 = experiment: as above; conditions: P. falciparum in erythrocytes, SYBR Green DNA, 72 h; series mostly up to 28.7 µM
Summary of the method: as §1

CP217 = experiment: as above; conditions: P. falciparum in erythrocytes, SYBR Green DNA, 72 h; series mostly up to 28.7 µM
Summary of the method: as §1

CP237 = experiment: as above; conditions: P. falciparum in erythrocytes, SYBR Green DNA, 72 h; series mostly up to 28.7 µM
Summary of the method: as §1

[3] = qHTS drug screen for cell cycle checkpoint inhibitors in PARPi-resistant BRCA-mutant ovarian cancer cell lines. (AID 1963452; calls by dose curve; note: potency is the fitted concentration of half-maximal effect); conditions: PEO1/OlaR viability, CellTiter-Glo luminescence, 96 h; for Z-AUC: stronger effect = lower value
Summary of the method: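 PEO1, PEO4 and PEO1/OlaR ovarian cancer cells, 600 per well, exposed 96 h at 37C to a dilution series. Viability read by CellTiter-Glo luminescence, normalized to DMSO and empty wells; activity summarized as Z-AUC.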

CP215 = experiment: qHTS profiling for inhibitors of Plasmodium falciparum proliferation (AID 504749); note: nearly all actives have a fitted effect of over 60% in size; note: potency is the fitted concentration of half-maximal effect;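 for activity, negative = inhibition: 0% = DMSO vehicle and full inhibition = artemisinin control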; conditions: P. falciparum in erythrocytes, SYBR Green DNA, 72 h; series mostly up to 28.7 µM
Summary of the method: as §1

[4] = TFE3-RCC UOK109 viability, measured here: UOK109 Z-AUC
[5] = TFE3-RCC viability, measured here: UOK124 Z-AUC
[6] = TFE3-RCC viability, measured here: UOK145 Z-AUC
[7] = at 28.7 µM (top of the series), parasite line A
[8] = at 28.7 µM (top of the series), parasite line B
[9] = measured here: PEO1 parental Z-AUC
[10] = at 12.8 µM (top of the series), parasite line A
[11] = at 12.8 µM (top of the series), parasite line B

CNS(=O)(=O)Cc1ccc2[nH]cc(CCN(C)C)c2c1
0.748: z-score [1, 4]
0.938: z-score [1, 5]
inactive: activity, negative = inhibition [2, 7] -10.9% | activity, negative = inhibition [2, 8] -3.89% | Potency (3D7) | Potency (7G8) | Potency (AA1029) | Potency (AS120) | Potency (ATS189) | Potency (ATS95) | Potency (C2A) | Potency (CP185) | Potency (CP191) | Potency (CP192) | Potency (CP194) | Potency (CP201) | Potency (CP203) | Potency (CP211) | Potency (CP217) | Potency (CP237)
0.747: z-score [1, 6]

COc1ccccc1OCC(O)COC(N)=O (configuration not stated)
0.974: z-score [1, 5]
0.0196: z-score [1, 4]
0.377: z-score [1, 6]

CCc1c2c(nc3ccc(OC(=O)N4CCC(N5CCCCC5)CC4)cc13)-c1cc3c(c(=O)n1C2)COC(=O)[C@]3(O)CC
-1.83: Z-AUC ([3]; measured here: PEO4 Z-AUC)
inactive: activity, negative = inhibition [2, 7] -1.15% | Potency (3D7) | Potency (AA1029) | Potency (AS120) | Potency (ATS189) | Potency (ATS95) | Potency (C2A) | Potency (CP185) | Potency (CP191) | Potency (CP192) | Potency (CP194) | Potency (CP201) | Potency (CP203) | Potency (CP211) | Potency (CP215) | Potency (CP217) | Potency (CP237)
active: Potency [3] 30.9 nM
-2.61: Z-AUC [3, 9]

Cc1ncc([N+](=O)[O-])n1CCO
inactive: activity, negative = inhibition [2, 7] -7.64% | activity, negative = inhibition [2, 8] 6.06% | Potency (3D7) | Potency (7G8) | Potency (AA1029) | Potency (AS120) | Potency (ATS189) | Potency (ATS95) | Potency (C2A) | Potency (CP185) | Potency (CP191) | Potency (CP192) | Potency (CP194) | Potency (CP201) | Potency (CP203) | Potency (CP211) | Potency (CP217) | Potency (CP237)

COc1nc(N)nc2c1ncn2[C@@H]1O[C@H](CO)[C@@H](O)[C@@H]1O
0.831: z-score [1, 4]
inactive: activity, negative = inhibition [2, 7] -5.23% | activity, negative = inhibition [2, 8] -4.98% | Potency (3D7) | Potency (AA1029) | Potency (AS120) | Potency (ATS189) | Potency (ATS95) | Potency (C2A) | Potency (CP185) | Potency (CP191) | Potency (CP192) | Potency (CP194) | Potency (CP201) | Potency (CP203) | Potency (CP211) | Potency (CP215) | Potency (CP217) | Potency (CP237)
1.01: z-score [1, 5]
0.757: z-score [1, 6]

CC(C)(C)C(=O)OCOP(=O)(COCCn1cnc2c(N)ncnc21)OCOC(=O)C(C)(C)C
-0.0203: Z-AUC ([3]; measured here: PEO4 Z-AUC)
0.013: Z-AUC [3, 9]
inactive: Z-AUC [3] 0.383 | Potency (CP194) | Potency (CP201) | Potency (CP211)

Oc1c(Cl)cc(Cl)c2cccnc12
-0.0999: Z-AUC [3, 9]
-0.27: Z-AUC ([3]; measured here: PEO4 Z-AUC)
inactive: Z-AUC [3] 0.201 | Potency (CP192) | Potency (CP201)
active: Potency ([2]; parasite line B) 10 µM | Potency (7G8) 6.31 µM | Potency (AS120) 11.2 µM | Potency (ATS189) 8.91 µM | Potency (ATS95) 7.94 µM | Potency (CP185) 11.2 µM | Potency (CP191) 11.2 µM | Potency (CP217) 8.91 µM | Potency (CP237) 10 µM

COc1cnc(NS(=O)(=O)c2ccc(N)cc2)nc1
inactive: activity, negative = inhibition [2, 10] 3.37% | activity, negative = inhibition [2, 11] 2.7% | Potency (3D7) | Potency (7G8) | Potency (AA1029) | Potency (AS120) | Potency (ATS189) | Potency (ATS95) | Potency (C2A) | Potency (CP185) | Potency (CP191) | Potency (CP192) | Potency (CP194) | Potency (CP201) | Potency (CP203) | Potency (CP211) | Potency (CP215) | Potency (CP217) | Potency (CP237)

CC1=C(C(=O)O)N2C(=O)[C@@H](NC(=O)C(N)c3ccccc3)[C@H]2SC1 (some centres not stated)
1.68: z-score [1, 4]
0.228: z-score [1, 5]
0.731: z-score [1, 6]

N[C@@H](C(=O)N[C@@H]1C(=O)N2C(C(=O)O)=C(Cl)CS[C@H]12)c1ccccc1
0.137: z-score [1, 5]
0.843: z-score [1, 6]
1.18: z-score [1, 4]
inactive: activity, negative = inhibition [2, 7] 10% | activity, negative = inhibition [2, 8] -2.02% | Potency (3D7) | Potency (7G8) | Potency (AA1029) | Potency (AS120) | Potency (ATS189) | Potency (ATS95) | Potency (C2A) | Potency (CP185) | Potency (CP191) | Potency (CP192) | Potency (CP194) | Potency (CP201) | Potency (CP203) | Potency (CP211) | Potency (CP215) | Potency (CP217) | Potency (CP237)

COc1cc(NS(=O)(=O)c2ccc(N)cc2)nc(OC)n1
inactive: activity, negative = inhibition [2, 10] 5.18% | activity, negative = inhibition [2, 11] -3.51% | Potency (3D7) | Potency (7G8) | Potency (AA1029) | Potency (AS120) | Potency (ATS189) | Potency (ATS95) | Potency (C2A) | Potency (CP185) | Potency (CP191) | Potency (CP192) | Potency (CP194) | Potency (CP201) | Potency (CP203) | Potency (CP211) | Potency (CP215) | Potency (CP217) | Potency (CP237)

CNC(=O)c1cc(Oc2ccc(NC(=O)Nc3ccc(Cl)c(C(F)(F)F)c3)cc2)ccn1
0.253: Z-AUC ([3]; measured here: PEO4 Z-AUC)
active: Potency (7G8) 1 µM | Potency (AS120) 10 µM | Potency (CP192) 10.7 µM | Potency (CP194) 10.7 µM | Potency (CP211) 12 µM | Potency (CP215) 15.1 µM | Potency (CP237) 11.2 µM
inactive: Z-AUC [3] 0.739
0.309: Z-AUC [3, 9]

Cc1cccc(Nc2ccncc2S(=O)(=O)NC(=O)NC(C)C)c1
0.17: z-score [1, 5]
0.58: z-score [1, 6]
0.581: z-score [1, 4]
inactive: activity, negative = inhibition [2, 10] -0.953% | activity, negative = inhibition [2, 11] 11.1% | Potency (3D7) | Potency (7G8) | Potency (AA1029) | Potency (AS120) | Potency (ATS189) | Potency (ATS95) | Potency (C2A) | Potency (CP185) | Potency (CP191) | Potency (CP192) | Potency (CP194) | Potency (CP201) | Potency (CP203) | Potency (CP211) | Potency (CP215) | Potency (CP217) | Potency (CP237)

CCN(C)C(=O)Oc1cccc([C@H](C)N(C)C)c1
1.29: z-score [1, 6]
0.893: z-score [1, 4]
inactive: activity, negative = inhibition [2, 7] 3.53% | activity, negative = inhibition [2, 8] 1.69% | Potency (3D7) | Potency (7G8) | Potency (AA1029) | Potency (AS120) | Potency (ATS189) | Potency (ATS95) | Potency (C2A) | Potency (CP185) | Potency (CP191) | Potency (CP192) | Potency (CP194) | Potency (CP201) | Potency (CP211) | Potency (CP215) | Potency (CP217) | Potency (CP237)
0.446: z-score [1, 5]

Cc1onc(-c2ccccc2Cl)c1C(=O)N[C@@H]1C(=O)N2[C@@H]1SC(C)(C)[C@@H]2C(=O)O
1.22: z-score [1, 4]
0.834: z-score [1, 5]
1.69: z-score [1, 6]
